Laboratory results taken from PubChem BioAssay (NCI).
This is part of a sample that, as a whole, favours compounds with a hit. Of some 79,000 tested, about 15% had one in any assay. Calls of active or inactive are those of the source. No stated cut-off is given here; in the data, active means growth inhibition above about 70%; inactive means the rest.

Key:
[1] = NCI Yeast Anticancer Drug Screen. Data for the rad50 strain (AID 155);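 further: 0% = growth of vehicle-only cultures of the same strain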; settings: S. cerevisiae rad50 strain growth inhibition, stronger effect = higher value
Outline: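 Genetically altered yeast (DNA repair pathway); compound treatment; growth inhibition vs vehicle ctrl.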

[2] = NCI Yeast Anticancer Drug Screen. Data for the mec2-1 strain (AID 157); settings: S. cerevisiae mec2-1 strain, stronger effect = higher value
Outline: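 Test agents were screened against the mec2-1 yeast strain, with defined DNA repair or cell cycle alteration. Growth was scored as inhibition against vehicle-only controls.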

[3] = NCI Yeast Anticancer Drug Screen. Data for the sgs1 mgt1 strain (AID 161);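 further: 0% = growth of cultures given vehicle only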; settings: S. cerevisiae sgs1 mgt1 strain, stronger effect = higher value
Outline: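 Genetically altered yeast, compound exposure, growth inhibition relative to vehicle.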

[4] = NCI Yeast Anticancer Drug Screen. Data for the cln2 rad14 strain (AID 165);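 further: 0% = growth equal to vehicle treated cultures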; settings: S. cerevisiae cln2 rad14 strain, stronger effect = higher value
Outline: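 Growth of compound-exposed yeast (cln2 rad14 genotype) measured and expressed as inhibition relative to vehicle.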

[5] = NCI Yeast Anticancer Drug Screen. Data for the bub3 strain (AID 167); settings: S. cerevisiae bub3 mutant strain, stronger effect = higher value
Outline: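 Yeast carrying a defined mutation is treated with each compound, and growth is compared with that of vehicle-exposed cells to give inhibition.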

[6] = NCI Yeast Anticancer Drug Screen. Data for the mlh1 rad18 strain (AID 175); settings: S. cerevisiae mlh1 rad18 strain growth inhibition, stronger effect = higher value
Outline: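 In this whole-cell yeast screen, a strain with altered DNA damage repair is challenged with compound, and its growth is measured against matched vehicle-treated controls.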

[7] = at 5.0 µM (retest, dose inferred, filed as 0.5)
[8] = at 50.0 µM (retest, dose inferred, filed as 5.0)

Measured: growth inhibition

CSc1cc(Cl)c(C)cc1S(=O)(=O)NC(=O)Nc1ccc(Cl)cc1
active: [1]; [8] 97% | [1]; at 50.0 µM 99.1% | [2]; [8] 99% | [2]; at 50.0 µM 99% | [3]; [8] 97% | [3]; at 50.0 µM 99.5% | [4]; [8] 97% | [4]; at 50.0 µM 98.7% | [5]; [8] 98% | [5]; at 50.0 µM 98.5% | [6]; [8] 99% | [6]; at 50.0 µM 99.3%
inactive: [1]; [7] 25% | [2]; [7] 34% | [3]; [7] 24% | [4]; [7] 45% | [5]; [7] 35% | [6]; [7] 29%

O=C(O)C(S(=O)(=O)O)S(=O)(=O)O
active: [1]; [7] 99% | [1]; [8] 99% | [1]; at 50.0 µM 99.2% | [2]; [8] 99% | [2]; at 50.0 µM 99.4% | [3]; [7] 100% | [3]; [8] 99% | [3]; at 50.0 µM 99.1% | [4]; [7] 100% | [4]; [8] 99% | [4]; at 50.0 µM 99.3% | [5]; [7] 99% | [5]; [8] 99% | [5]; at 50.0 µM 98.4% | [6]; [7] 99% | [6]; [8] 99% | [6]; at 50.0 µM 99.3%
inactive: [2]; [7] 54%

COc1ccc2nc(-c3ccc(Cl)cc3)[nH]c2c1
active: [1]; [8] 88% | [1]; at 50.0 µM 72.7% | [2]; [8] 91% | [2]; at 50.0 µM 74.9% | [3]; [8] 90% | [3]; at 50.0 µM 80.5% | [5]; [8] 90% | [5]; at 50.0 µM 94.2% | [6]; [8] 78%
inactive: [1]; [7] 1% | [2]; [7] -5% | [3]; [7] -3% | [4]; [7] -8% | [4]; [8] 47% | [4]; at 50.0 µM -4% | [5]; [7] 3% | [6]; [7] -4% | [6]; at 50.0 µM 60.3%

CCCCCCCCCCCCCCCc1ncc(C)[nH]1
inactive: [1]; [7] 69% | [1]; [8] 69% | [4]; [7] 28% | [6]; [7] 50%
active: [1]; at 50.0 µM 99.1% | [2]; [7] 72% | [2]; [8] 99% | [2]; at 50.0 µM 99.4% | [3]; [7] 91% | [3]; [8] 99% | [3]; at 50.0 µM 99.4% | [4]; [8] 98% | [4]; at 50.0 µM 97.4% | [5]; [7] 75% | [5]; [8] 99% | [5]; at 50.0 µM 99.5% | [6]; [8] 99% | [6]; at 50.0 µM 99%
